Experimental data from the supplement of paper PMC12632987.
In all, about 4,500 sequences were measured (“median log2 fold change of GCK-ALFA target abundance (FLAG IP / Myc IP barcode read proportion)”: median about 0.078, lowest 2% from about -0.6 on). The entries come from a sample that favours the lowest values as a whole.

B1: GBRAP_78_6654 (protein)
chain: EVEELIDKAMEHLDKAAKLTKKLDEESRNELLDLLVEAASHILLSEENGFDLEELKEALEYLKKALEYAKSLNTPVAKEIAEELEKAIEYLEKAIKLLEE
B2: GBRAP_52_6031 (protein)
chain: SRERMRALARELIDLVLAGRDDEARALAEELVATLSEEELRLLGEELARLTREAAPEDLDAYMRAAEIVADALEAAGYDEVLADDLLARVAAAAVENLAR
B3: GBRAP_52_6036 (protein)
chain: SRERMRRLAQEIVDLAKAGDLEGARALAREAVETLSEEELRLLGEELARLAREAAPEDLDAIMEVAFILADALVEGGYDEVLADDLLARVAAAAVENLQA
B4: GBRAP_196_5416 (protein)
chain: KYLEEIKELEKESEEEVKDIELSDWTIVVNFTPENLEEEAEKTAEIAKDLGNPEIVIVHDGTLEEMLEALKLLREKLKEKGVVSKISVDSRAREEAEEKA
B5: GBRAP_84_7000 (protein)
chain: MREEEIEKLVDYLAENSSLELLKKLYVYLLLKNDNKGATRLLSYLLEKDPEAAAEALDKATEAALEEKEEEVKKELLELAKKEGEEIYKKVKKLIELLEE
B6: GBRAP_160_4655 (protein)
chain: SAELEELLEKIREIFEEALEMMKGETHEQRVAIARVMKGDVILLLEESPSVSDETVDEVDEVMDELVETIEENPDWTDEEIEEKIDEALEEIEEILEEDF
B7: GBRAP_11_2732 (protein)
chain: KKEKLEEIRELAERLAELLQRLIEEGPEDEELRREAEEQLRKLEELVKEYGDEDLKKLVEIIREEWERAQEDPETAVEHLRNALAAARVLAGQVLLEIEE
B8: GBRAP_128_3559 (protein)
chain: SVEERVEKAKELLEKIKNSDVEEARKYAEELAKLLEEADEESLEAIVETILERLPELSVEHLDVLADVFRERIPEADPRTAEALAEIQVEALNEAEEKEE
B9: GBRAP_128_3586 (protein)
chain: SVEAVRAETRALMAAMKTADDATAKALATELAARFTTLSLEEAEAAAEVIEEELPGLSAEHLDILADALRAALPAMTPEKAELAADVLVAALNEAEEKDE
B10: GBRAP_166_4874 (protein)
chain: GLEELLEKARKEIRELLKKASEADDEERVELYIEIGEIIEELREAGAPKEAILELVREALKEAKELGLDVRLLAGIIINVTDFDEEEIDELDKIVEEVLK
B11: GBRAP_11_2667 (protein)
chain: KKEVYKKAAELAKELAKTVKKLIEEGIDNEELIKKAEELLKELKELAKKELDKASQKEVEVLEEIWKEAKEDKENSLKYWELLLAGARVLEGNFLLEYDE
B12: GBRAP_160_4272 (protein)
chain: SPEREELIEDIEEDREEILELVDKISPEEVRNFAVTSLGSHLLEAIDLGLVTDEQEDELMEIVDELEKELKEAENASKEEIKKIITEHYDKAIEILKKAK
B13: GBRAP_166_4873 (protein)
chain: HMEELLKKAEKEIEKLLKEASEADEEEQVELYIEIGEIIEELKEAGASLEDILELIERTLKEAKKLGLDVKKLAGIIINVTDFNEEEIDKIDEIVEKVLK
B14: GBRAP_14_3780 (protein)
chain: MEKIEEIIREKAEEIIELLTEIAPEKAEEITEIVEEVVERTIARIKETGNAEEAAEEGRDELLARIAELTADLPAETRARMLAVVAVEFGQAILEIEELL
B15: GBRAP_125_2986 (protein)
chain: EEEELLEDLREIFKALGLSEEDAEEAVKLAREFSLKQTLYALMAALGAEEVADAVAKLTEEQAKEVVKEASEYIKKNPNITPEEVVELLLELAKKQLAKA
B16: GBRAP_78_6666 (protein)
chain: ELEKIIDETLELLTEVIRASKSLPPEVQEAVLDEAVEAATELEEIEEEGPNLEELEEAIKHLEKLLELLEKNKSPELEPLIEKLKKQIEKLKKAKEELEK
B17: GBRAP_95_7066 (protein)
chain: EEDREIAEDLIDTAEDLVEIGLYEQAARAAKAAVEVLKEIGETGELALRAAEVLVKVAEATGDEEAAEAAKEVLERIREAGGDEERIKELEKRLEEAKKK
B18: GBRAP_184_5265 (protein)
chain: KVLERTIKAENVEELIAKMEEVRKEALATGADVIILLEVEKLTKEMIDALFAQLKALRDAGYKGKITVGIDADLTEEMIDYVIKKADEAGVNVVLAISEE
B19: GBRAP_84_6999 (protein)
chain: STDEEIIELAKEIFDRVKGEAAVKILALVLLKVTGETATRILNYALERDPQVAYDALSLAYEVVSEDKEEELEEEARRLMAEESPEVRAKFERLLELMKA
B20: GBRAP_128_3320 (protein)
chain: MDEELLAEFKELAEAAKKADLPTLAKLTAEMVALIGQADAETREEMAEIFRKALEELDAEKLDVVADTLRAEMPKLDPEAARVVADLAVDALNLAEEKEE
B21: GBRAP_11_2689 (protein)
chain: KKEKLEEGAKLAEKGAELVERLLREGVDNEELLAELEKTLEELLKLAKKHASPASQKLTEDIKETWKRLLADPENAEEYARELLAGLRVLAGQYLLEIEE
B22: GBRAP_137_3670 (protein)
chain: MIRVEVELENGLAFARITVEGSPEELERAAEIAEDIAGEIPDLAVSVKLTEEGRLEIDVFGTPESVEAFLRRLAERLDRTVEVTTRDEETGEVRRRVIRP
B23: GBRAP_184_5066 (protein)
chain: SVAEETLEVRDLAEARAKLAALRAAVADHRGDLVVHLVLPEFDREIVALVLEGLAEIRAAGYARRVTVGLDADLTEEEADFAIELADAAGVNLTLALPEE
B24: GBRAP_95_7084 (protein)
chain: EEELEEAEALMATAVDLYDAGLEEQAARAIRDALDELEELGYKVADKELLERLLRHFVALALRHFDAEEVERALALAEASGAPAEIIAALRAALAALRAA
B25: GBRAP_79_6747 (protein)
chain: GVEEARRALVEALRVVLPDLTEEEAAEAVASDEALRAALLRAGISEEMAAELLEAIDAIPELAAERFRRTVERMEGLEPEDRRDVLEATIAAVIYEAEQR
B26: GBRAP_160_4279 (protein)
chain: SEKLLELAEELEEDREEILSLVDEISAEEVRTLAVTDLGSILLEAIDLELLSDEEEDELAKIIDDLDAELAAAADASPAERRAIITRHYDKAIELLRKAA
B27: GBRAP_52_6358 (protein)
chain: ALEEALALLREALAAVAAGDEEEARAILEELVATYSEETILAAFERLAEEVADKDVATAEALLETALLLADVMDEAGRDPAVADDIEAIAARTYMAVKAK
B28: GBRAP_48_5840 (protein)
chain: EEEKREKAIEEILKIIKETAELLEEAKEEGLSEAAFEAILIDAAEEIKEVLEKYLGLGEEFEKLPLEEQLAIVEELVKTYKEEGEEATRKKIKEFIEKLE
B29: GBRAP_186_5371 (protein)
chain: EEEAEKEIEEFIDEAAKKGYVISGVLEVKEFTEEAKKKIFDELEALAEFSAEFGYKGALIIKSTVSEEEFEELKKFVEEKRDELSKETGAEVEVKIVHVK

Target: GABARAP, O95166
Sequence (O95166 whole entry, the tested form may be a part): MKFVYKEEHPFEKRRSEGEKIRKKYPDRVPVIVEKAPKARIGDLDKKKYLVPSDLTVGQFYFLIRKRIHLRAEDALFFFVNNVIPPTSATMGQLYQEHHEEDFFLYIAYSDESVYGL
Experiment: median log2 fold change of GCK-ALFA target abundance (FLAG IP / Myc IP barcode read proportion) (log2 ratio); each designed protein is fused to an ALFA-tag nanobody in HEK293 cells to bring the named protein to FLAG-tagged glucokinase (GCK); Myc marks an untargeted standard; higher = target protein stabilised (more abundant)
Conditions: target protein: 3xFLAG-MCP-GCK-ALFA reporter; HEK293 landing pad (RPLP)
How it was run: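 An ALFA-nanobody-fused binder library was recombined into HEK293 landing-pad cells and induced with 2 μg mL^−1 doxycycline. Cells were transfected with a plasmid expressing a FLAG-tagged target and a Myc-tagged standard. After 48 h, lysates underwent anti-FLAG and anti-Myc immunoprecipitation, and circular RNA barcodes were reverse transcribed, amplified and sequenced. Target abundance is the per-binder median log2 ratio of FLAG to Myc barcode read proportions. Barcodes needed ≥10^−7 proportion in both replicates, binders ≥3 barcodes per replicate, and a 10^−6 pseudocount was added; the two replicates were pooled.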

Q: B1 was tested. Which “median log2 fold change” value did it give?
A: Its value is 0.0422.

Q: With B2 as the binder, how does the “median log2 fold change” value read?
A: Its value is -0.202.

Q: B3 was tested. Which “median log2 fold change” value did it give?
A: Its value is -0.791.

Q: How did the “median log2 fold change” value turn out when B4 was run?
A: Its value is 0.451.

Q: How did the “median log2 fold change” value turn out when B5 was run?
A: The value was 0.0601.

Q: How did the “median log2 fold change” value turn out when B6 was run?
A: Its value is -0.612.

Q: Which “median log2 fold change” value does the source give for B7 here?
A: Its value is 0.303.

Q: With B8 as the binder, how does the “median log2 fold change” value read?
A: The value was 0.095.

Q: For B9, which “median log2 fold change” value is on record?
A: The value was 0.296.

Q: Which “median log2 fold change” value does the source give for B10 here?
A: The value was 0.0131.

Q: How did the “median log2 fold change” value turn out when B11 was run?
A: Its value is -0.102.

Q: B12 was tested. Which “median log2 fold change” value did it give?
A: The value was 0.239.

Q: With B13 as the binder, how does the “median log2 fold change” value read?
A: Its value is -0.298.

Q: With B14 as the binder, how does the “median log2 fold change” value read?
A: The value was -0.0168.

Q: Which “median log2 fold change” value does the source give for B15 here?
A: The value was -0.643.

Q: With B16 as the binder, how does the “median log2 fold change” value read?
A: The value was 0.274.

Q: Which “median log2 fold change” value does the source give for B17 here?
A: The value was 0.142.

Q: With B18 as the binder, how does the “median log2 fold change” value read?
A: The value was -0.0191.

Q: Which “median log2 fold change” value does the source give for B19 here?
A: The value was -0.601.

Q: B20 was tested. Which “median log2 fold change” value did it give?
A: Its value is 0.0824.

Q: For B21, which “median log2 fold change” value is on record?
A: The value was 0.195.

Q: Which “median log2 fold change” value does the source give for B22 here?
A: The value was 0.0906.

Q: With B23 as the binder, how does the “median log2 fold change” value read?
A: The value was 0.0273.

Q: With B24 as the binder, how does the “median log2 fold change” value read?
A: Its value is -0.692.

Q: Which “median log2 fold change” value does the source give for B25 here?
A: Its value is 0.209.

Q: With B26 as the binder, how does the “median log2 fold change” value read?
A: The value was -0.493.

Q: With B27 as the binder, how does the “median log2 fold change” value read?
A: The value was -0.632.

Q: B28 was tested. Which “median log2 fold change” value did it give?
A: The value was -0.364.

Q: Which “median log2 fold change” value does the source give for B29 here?
A: The value was 0.163.
